# Reference: PubChem BioAssay (NCATS)
# Inconclusive results are not listed. Entries that show only a call come without a potency. Calls of active or inactive are those of the source. Unless noted, calls follow the shape of the dose curve; as a rule, active = well fitted curve in the direction sought with a large enough effect; inconclusive = small, poorly fitted or top-dose-only effect, or another doubt; inactive = no such curve, though single readings can be large; an effect the other way counts as inactive or inconclusive.
# How the values were obtained:
# [1] = VSVG counterscreen qHTS to identify inhibitors of SARS-CoV-2 cell entry (AID 1645847; calls by dose curve; also: potency is read from the fitted curve at half-maximal effect; nearly all actives have a fitted effect of over 65% in size)
# Outline: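 HEK293-ACE2 cells (Expi293F, human ACE2) pretreated 1 h with compound, then infected with MLV-based VSV-G pseudotyped particles for 48 h at 37 C; luciferase luminescence normalized to VSV-G PP and bald PP wells.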
# [2] = qHTS Assay for Identification of Small Molecule Agonists for Thrombopoietin (TPO) Signaling Pathway (AID 917)
# Outline: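 Murine Ba/F3 cells expressing human TPO receptor and GPIIb-promoter luciferase, IL-3-starved overnight, given compound plus TPO at 26 pM (EC50). After 24 h at 37 C, 5% CO2, luminescence read.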
# [3] = molecular target: Muscarinic acetylcholine receptor M1 (Rattus norvegicus) (UniProt P08482); assay: qHTS Assay for Antagonists of Acetylcholine Muscarinic M1 Receptor: Kinetic Measurement of Intracellular Calcium Response (AID 943); also: nearly all actives have a fitted effect of over 75% in size; also: potency is read from the fitted curve at half-maximal effect
# Sequence of Muscarinic acetylcholine receptor M1 (Rattus norvegicus) (P08482 whole entry, looked up): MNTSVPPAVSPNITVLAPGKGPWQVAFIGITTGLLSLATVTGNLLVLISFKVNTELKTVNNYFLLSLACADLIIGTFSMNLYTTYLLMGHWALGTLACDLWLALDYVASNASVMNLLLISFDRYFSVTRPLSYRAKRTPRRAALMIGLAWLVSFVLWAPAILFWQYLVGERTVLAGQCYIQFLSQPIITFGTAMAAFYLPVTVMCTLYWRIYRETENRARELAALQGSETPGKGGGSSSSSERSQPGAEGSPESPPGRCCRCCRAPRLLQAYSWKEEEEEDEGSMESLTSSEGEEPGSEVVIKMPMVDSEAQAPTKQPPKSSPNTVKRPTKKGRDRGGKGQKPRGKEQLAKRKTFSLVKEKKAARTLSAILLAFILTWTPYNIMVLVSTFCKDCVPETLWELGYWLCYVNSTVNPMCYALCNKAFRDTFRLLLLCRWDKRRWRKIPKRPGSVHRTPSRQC
# Outline: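 Intracellular calcium flux, recorded with Fluo-4 in a kinetic plate reader, served as signal; the response to carbachol at EC80 (100 nM final) was taken as maximal over minimal fluorescence after a 10 min compound pre-incubation in rat M1-CHO cells.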
# [4] = molecular target: Nuclear receptor subfamily 1 group I member 3 (Homo sapiens) (UniProt Q14994); assay: Primary qHTS for antagonist of constitutive androstane receptor (CAR) against the NCATS DSHEA and TCM libraries (AID 1794836)
# Sequence of Nuclear receptor subfamily 1 group I member 3 (Homo sapiens) (Q14994 whole entry, looked up): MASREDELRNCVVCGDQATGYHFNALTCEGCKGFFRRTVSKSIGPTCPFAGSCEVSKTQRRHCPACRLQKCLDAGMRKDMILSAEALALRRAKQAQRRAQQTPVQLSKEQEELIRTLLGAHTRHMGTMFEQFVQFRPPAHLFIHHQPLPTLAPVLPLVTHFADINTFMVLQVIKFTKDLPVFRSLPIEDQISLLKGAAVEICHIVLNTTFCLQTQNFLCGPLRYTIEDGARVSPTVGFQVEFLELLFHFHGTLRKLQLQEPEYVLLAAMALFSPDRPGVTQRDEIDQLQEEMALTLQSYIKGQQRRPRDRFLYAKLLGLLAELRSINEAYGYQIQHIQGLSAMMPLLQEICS
# Outline: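 HepG2 cells stably carrying hCAR and a CYP2B6 luciferase reporter (2,500 cells/well) attached for 5 h, then received compounds with 48 uM CITCO for 24 h at 37C. ONE-Glo luminescence read antagonism; CellTiter-Fluor (405/540 nm) gave viability.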
# [5] = Viability counterscreen for agonist of constitutive androstane receptor (CAR) against the NCATS DSHEA and TCM libraries (AID 1794838);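 also: HepG2 cells with CYP2B6 reporter and hCAR plus 0.75 µM PK11195 antagonist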
# Outline: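 HepG2-CYP2B6-hCAR cells (2,500/well) treated 24 h at 37C with compounds plus 0.75 uM PK11195; viability read by CellTiter-Fluor fluorescence, Ex/Em 405/540 nm.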
# [6] = HepG2 viability counterscreen (readout 2: ATP content) against the NCATS DSHEA and TCM libraries (AID 1794840)
# Outline: (§1)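 HepG2 cells, 1,000/well, attached ~4 h, then exposed ~24 h at 37C to substances. Protease activity read by fluorescence of 25 uM GF-AFC (Ex/Em 380/510 nm) after 30 min; ATP then by CellTiter-Glo luminescence.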
# [7] = HepG2 viability counterscreen (readout 1: protease activity) against the NCATS DSHEA and TCM libraries (AID 1794841);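 also: cells exposed to compounds for about 24 h before the protease read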
# Outline: as §1
# [8] = molecular target: Cytochrome P450 2C9 (Homo sapiens) (UniProt P11712); assay: qHTS for inhibitors of CYP2C9 against the NCATS DSHEA and TCM libraries (AID 1919973); also: potency is read from the fitted curve at half-maximal effect
# Sequence of Cytochrome P450 2C9 (Homo sapiens) (P11712 whole entry, looked up): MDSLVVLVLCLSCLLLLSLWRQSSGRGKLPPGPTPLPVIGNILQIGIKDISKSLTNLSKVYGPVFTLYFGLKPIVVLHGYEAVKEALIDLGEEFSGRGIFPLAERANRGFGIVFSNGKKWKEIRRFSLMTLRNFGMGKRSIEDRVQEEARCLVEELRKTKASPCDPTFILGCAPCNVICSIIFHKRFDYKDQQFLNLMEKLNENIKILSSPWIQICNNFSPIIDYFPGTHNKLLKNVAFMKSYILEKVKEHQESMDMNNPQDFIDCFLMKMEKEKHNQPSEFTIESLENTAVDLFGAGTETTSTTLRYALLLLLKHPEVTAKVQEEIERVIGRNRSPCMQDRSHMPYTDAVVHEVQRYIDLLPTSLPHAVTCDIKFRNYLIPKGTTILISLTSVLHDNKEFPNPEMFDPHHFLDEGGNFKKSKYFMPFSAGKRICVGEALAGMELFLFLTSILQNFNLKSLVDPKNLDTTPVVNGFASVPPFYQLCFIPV
# Outline: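 Light output from converted D-luciferin reports remaining CYP activity. Compounds preincubate with enzyme and substrate for 15 min; NADPH regeneration (1x final) runs the reaction for 30-45 min.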
# [9] = molecular target: Luciferin 4-monooxygenase (Photinus pyralis) (UniProt P08659); assay: Biochemical firefly luciferase enzyme assay for NPC (AID 624030);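 also: purified P. pyralis luciferase at 10 nM with luciferin and ATP substrate; nearly all actives have a fitted effect of over 70% in size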
# Sequence of Luciferin 4-monooxygenase (Photinus pyralis) (P08659 whole entry, looked up): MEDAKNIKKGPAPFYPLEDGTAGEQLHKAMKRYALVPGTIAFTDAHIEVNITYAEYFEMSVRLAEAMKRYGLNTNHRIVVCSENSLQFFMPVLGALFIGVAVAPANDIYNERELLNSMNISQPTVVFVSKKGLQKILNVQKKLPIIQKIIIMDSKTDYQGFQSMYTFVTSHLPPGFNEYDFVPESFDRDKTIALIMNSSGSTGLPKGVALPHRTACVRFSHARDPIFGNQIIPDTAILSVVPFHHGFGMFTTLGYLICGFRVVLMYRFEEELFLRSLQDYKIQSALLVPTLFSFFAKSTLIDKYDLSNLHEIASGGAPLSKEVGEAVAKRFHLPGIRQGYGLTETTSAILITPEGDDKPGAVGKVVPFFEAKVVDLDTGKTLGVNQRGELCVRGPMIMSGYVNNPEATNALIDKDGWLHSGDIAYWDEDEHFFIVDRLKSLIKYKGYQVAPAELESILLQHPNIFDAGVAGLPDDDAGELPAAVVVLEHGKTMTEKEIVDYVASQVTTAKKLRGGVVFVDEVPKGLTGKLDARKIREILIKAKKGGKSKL
# Outline: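 Counter-screen for direct inhibition of the luciferase enzyme by approved-drug library compounds, run at 10 nM enzyme in 50 mM Tris acetate (final). Luminescence was read within 5 min of enzyme-buffer addition and normalized to PTC124 versus DMSO (0%).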
# [10] = S16 Schwann cell viability assay (CellTiter-Glo assay) (AID 624031);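 also: native untransfected S16 rat Schwann cells; cellular ATP luminescence as a viability measure; nearly all actives have a fitted effect of over 70% in size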
# Outline: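 Parental S16 cells, 24 h compound, 37 °C. ATP-luminescence viability; DMSO = 0% activity, empty wells as reference; curves classified by fit quality and efficacy.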
# AA1029 = assay: qHTS profiling for inhibitors of Plasmodium falciparum proliferation (AID 504749); also: nearly all actives have a fitted effect of over 60% in size; conditions: P. falciparum in erythrocytes, SYBR Green DNA, 72 h; series mostly up to 28.7 µM
# Outline: (§2)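 P. falciparum-infected erythrocytes (0.3% parasitemia, 2.5% hematocrit final) were exposed to compounds for 72 h at 37 C in 5% CO2, then lysed with SYBR Green buffer overnight at room temperature; parasite DNA fluorescence was normalized to artemisinin and DMSO controls.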
# CP191 = assay: as above; conditions: P. falciparum in erythrocytes, SYBR Green DNA, 72 h; series mostly up to 28.7 µM
# Outline: as §2
# Dd2 = assay: as above; conditions: P. falciparum in erythrocytes, SYBR Green DNA, 72 h; series mostly up to 28.7 µM
# Outline: as §2
# JCK = assay: as above; conditions: P. falciparum in erythrocytes, SYBR Green DNA, 72 h; series mostly up to 28.7 µM
# Outline: as §2
# N140 = assay: as above; conditions: P. falciparum in erythrocytes, SYBR Green DNA, 72 h; series mostly up to 28.7 µM
# Outline: as §2
# TAB165 = assay: as above; conditions: P. falciparum in erythrocytes, SYBR Green DNA, 72 h; series mostly up to 28.7 µM
# Outline: as §2
# [11] = Cell Viability - LYMP2-015 (AID 971); also: nearly all actives have a fitted effect of over 55% in size; also: potency is read from the fitted curve at half-maximal effect
# Outline: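 Acute toxicity was scored as a concentration-dependent drop in intracellular ATP in lymphoblastoid cells after 24 hr compound exposure in complete medium. Detection used CellTiter-Glo luciferase luminescence.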
# [12] = molecular target: Glucocorticoid receptor (Homo sapiens) (UniProt P04150); assay: qHTS assay for small molecule antagonists of glucocorticoid receptor signaling (AID 588533; active = well fitted inhibition curve with a large enough effect in the signal ratio, with a control signal flat, not every such curve was filed as active; the % refers to the signal ratio;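 also: cells stimulated with 2 nM dexamethasone as agonist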)
# Sequence of Glucocorticoid receptor (Homo sapiens) (P04150 whole entry, looked up): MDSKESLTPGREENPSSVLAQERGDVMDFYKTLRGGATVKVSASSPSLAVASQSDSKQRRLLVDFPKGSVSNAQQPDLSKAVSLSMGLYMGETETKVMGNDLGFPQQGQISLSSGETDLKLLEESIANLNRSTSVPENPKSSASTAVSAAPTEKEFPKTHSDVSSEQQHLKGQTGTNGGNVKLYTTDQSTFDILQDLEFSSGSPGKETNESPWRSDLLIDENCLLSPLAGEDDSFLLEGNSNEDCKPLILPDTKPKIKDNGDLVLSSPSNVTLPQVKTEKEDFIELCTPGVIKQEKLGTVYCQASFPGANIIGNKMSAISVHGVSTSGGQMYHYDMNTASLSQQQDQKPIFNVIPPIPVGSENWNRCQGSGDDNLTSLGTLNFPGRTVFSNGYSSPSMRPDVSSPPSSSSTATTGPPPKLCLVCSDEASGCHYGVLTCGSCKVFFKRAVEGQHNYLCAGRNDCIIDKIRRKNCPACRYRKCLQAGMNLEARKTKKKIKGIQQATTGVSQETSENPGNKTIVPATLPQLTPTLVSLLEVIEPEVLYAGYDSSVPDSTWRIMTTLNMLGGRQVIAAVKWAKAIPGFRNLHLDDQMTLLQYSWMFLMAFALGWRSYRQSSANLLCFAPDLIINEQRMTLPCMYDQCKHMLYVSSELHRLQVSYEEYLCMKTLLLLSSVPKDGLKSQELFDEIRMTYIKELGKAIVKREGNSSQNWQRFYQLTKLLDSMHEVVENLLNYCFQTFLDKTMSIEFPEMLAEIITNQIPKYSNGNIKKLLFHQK
# Outline: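 Antagonist-mode qHTS: compound titrations added to GRE-bla HeLa cells, then dexamethasone 2 nM final; 18 h, 37 C. CCF4 FRET fluorescence normalized to dexamethasone and DMSO; IC50 from Hill fit.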
# [13] = qHTS assay for small molecule activators of the human pregnane X receptor (PXR) signaling pathway (AID 720659; call rule not given here)
# [14] = Cell Viability - LYMP1-002 - Assay at 40 hr (AID 994); also: nearly all actives have a fitted effect of over 60% in size; also: potency is read from the fitted curve at half-maximal effect
# Outline: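 Viability in the human lymphoblastoid line was measured as intracellular ATP via CellTiter-Glo after 40 hr compound exposure. Tetraoctylammonium bromide served as positive control.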
smiles,measurement,setting,value
COc1cc([C@@H]2c3cc4c(cc3[C@@H](O[C@@H]3O[C@@H]5CO[C@@H](C)O[C@H]5[C@H](O)[C@H]3O)[C@H]3COC(=O)[C@H]23)OCO4)cc(OC)c1OP(=O)(O)O,Potency,[1],0.482 µM (active)
CC[C@H](NC(=O)[C@H](CS(=O)(=O)CC1CC1)N[C@@H](c1ccc(F)cc1)C(F)(F)F)C(=O)C(=O)NC1CC1,Potency,[1],10.8 µM (active)
N#C/C(=C\c1ccc(O)c(O)c1)C(N)=S,outcome,[2],inactive
same,Potency,[3],inactive
COc1cc2c(cc1O)CC1c3c(cc(O)c(OC)c3-2)CCN1C (configuration not stated),Potency,[4],inactive
same,outcome,[5],inactive
same,outcome,[6],inactive
same,outcome,[7],inactive
same,Potency,[8],10 µM (active)
O=C(OC1CCN(CCCl)CC1)C(c1ccccc1)c1ccccc1,Potency,[3],0.112 µM (active)
CCc1c(C(=O)OC)ncc2[nH]c3cc(OC)c(OC)cc3c12,outcome,[2],inactive
C[C@]12CC[C@H](O)CC1=CCC1C2CC[C@]2(C)C(=O)CC[C@@H]12 (some centres not stated),Potency,[9],inactive
same,Potency,[10],inactive
same,Potency,AA1029,inactive
same,Potency,CP191,inactive
same,Potency,Dd2,inactive
same,Potency,JCK,inactive
same,Potency,N140,inactive
same,Potency,TAB165,inactive
COc1ccc2c(c1O)-c1c(OC)c(OC)cc3c1[C@H](C2)N(C)CC3,Potency,[4],inactive
same,outcome,[5],inactive
same,outcome,[6],inactive
same,outcome,[7],inactive
same,Potency,[8],inactive
C[N+]1([O-])[C@@H]2CC(OC(=O)[C@@H](CO)c3ccccc3)C[C@@H]1[C@H]1O[C@H]12 (some centres not stated),Potency,[9],inactive
same,Potency,[10],inactive
same,Potency,AA1029,inactive
same,Potency,CP191,inactive
same,Potency,Dd2,inactive
same,Potency,JCK,inactive
same,Potency,N140,inactive
same,Potency,TAB165,inactive
O=S1OCC2C(CO1)C1(Cl)C(Cl)=C(Cl)C2(Cl)C1(Cl)Cl (configuration not stated),Potency,[11],inactive
COC(=O)NC(=S)Nc1ccccc1NC(=S)NC(=O)OC,Potency,[12],inactive
C/C=C/c1ccc2c(c1)OCO2,Potency,[11],inactive
same,outcome,[13],inactive
ClC1=C(Cl)C2(Cl)C3C4CC(C5OC45)C3C1(Cl)C2(Cl)Cl (configuration not stated),Potency,[11],39.8 µM (active)
same,Potency,[14],12.6 µM (active)
same,Potency,[12],inactive
same,Potency,[9],inactive
same,Potency,[10],inactive
same,Potency,AA1029,inactive
same,Potency,CP191,inactive
same,Potency,Dd2,inactive
same,Potency,JCK,inactive
same,Potency,N140,inactive
same,Potency,TAB165,inactive
ClC(Cl)=C(c1ccc(Cl)cc1)c1ccc(Cl)cc1,Potency,[14],inactive
same,Potency,[12],inactive
C=CCc1ccc(OC)cc1,outcome,[13],inactive
COP(=S)(OC)Oc1ccc([N+](=O)[O-])cc1,Potency,[14],inactive
same,outcome,[13],inactive
